Compound activity: PubChem BioAssay, National Center for Advancing Translational Sciences (NCATS)
TexasRed fluor: alters Texas Red total fluorescence, flagging assay interference | AID 1479 | TRb/SRC2 Texas Red total fluorescence interference | hit rate 0.29% among 280,000 | Potency, µM (titrated, usually from 106 µM); active means well fitted curve in either direction with a large enough effect; inconclusive means small, poorly fitted or top-dose-only effect
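Human TRb ligand-binding domain at 0.6 uM with 20 nM Texas Red SRC2 peptide in Tris buffer containing 1 uM T3 and 5% DMSO, incubated with compound 5 h at ambient temperature. Total fluorescence (555/632 nm) calculated as parallel + 2 × perpendicular.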
Tau FP inhib: tau fibrillization inhibition (FP); K18 P301L tau heparin fibrillization, Alexa594 FP, 6 h; hit rate 0.39% among 280,000; Potency, µM (highest dose often 57.7 µM), hits mostly inhibitors; AID 1468; P10636; further: nearly all actives have a fitted effect of over 55% in size
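Read-out: fluorescence polarization of Alexa 594-labeled tau (0.24 uM), 555 nm excitation, 632 nm emission. Mixtures held 15 uM unlabeled K18 P301L, compound and 20 uM heparin, pH 7 acetate buffer, incubated 6 hr at 37 C.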
Tau fluor counter: counter-screen for tau fibril formation inhibitors | tau K18 P301L Alexa594 fluorescence, heparin fibrillization | hit rate 0.93% among 280,000 | Potency, µM (series often up to 57.7 µM) | AID 1463; further: nearly all actives have a fitted effect of over 55% in size
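Human tau K18 P301L (15 uM unlabeled, 0.24 uM Alexa 594-labeled) in 100 mM sodium acetate pH 7 with 20 uM heparin, 6 hr at 37 C. ThT 30 uM added, 1 hr ambient; Alexa 594 FP and total fluorescence read at 555/632 nm.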
TRb-SRC2 inh: TRbeta-SRC2 interaction inhibition | hit rate 0.065% among 280,000 | AID 1469 | Potency, µM (series often up to 106 µM), usual class: inhibitors | P10828 | TRbeta-SRC2 peptide binding, fluorescence polarization; receptor liganded with 1 µM T3; further: nearly all actives have a fitted effect of over 50% in size
Target sequence (P10828 whole entry, looked up): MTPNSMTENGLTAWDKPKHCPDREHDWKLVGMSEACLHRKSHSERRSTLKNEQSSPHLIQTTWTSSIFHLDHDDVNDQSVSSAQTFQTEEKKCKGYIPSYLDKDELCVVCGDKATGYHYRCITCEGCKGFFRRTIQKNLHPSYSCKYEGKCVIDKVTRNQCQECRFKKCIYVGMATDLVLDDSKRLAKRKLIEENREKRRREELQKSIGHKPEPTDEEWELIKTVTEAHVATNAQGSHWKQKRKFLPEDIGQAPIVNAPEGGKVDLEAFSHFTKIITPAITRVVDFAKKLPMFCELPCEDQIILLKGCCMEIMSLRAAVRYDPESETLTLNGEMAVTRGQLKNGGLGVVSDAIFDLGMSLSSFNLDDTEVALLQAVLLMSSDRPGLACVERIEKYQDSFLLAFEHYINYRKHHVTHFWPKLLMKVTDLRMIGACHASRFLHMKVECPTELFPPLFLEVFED
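Polarization signal, normalized between peptide-alone and full complex controls, measured compound effects on T3-liganded human TRb LBD (0.6 uM) binding 20 nM Texas Red SRC2 peptide after 5 hr.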
Tau ThT inhib: inhibitors of human tau fibril formation, thioflavin T binding; P10636; recombinant tau K18 P301L, heparin-induced fibrillization, ThT fluorescence; Potency, µM (series often up to 57.4 µM), actives largely listed as inhibitors; hit rate 2.1% among 270,000; AID 1460; further: nearly all actives have a fitted effect of over 55% in size
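Using a mix of unlabeled (15 uM) and Alexa 594-labeled (0.24 uM) tau K18 P301L, heparin-triggered fibrillization over 6 hr at 37 C was scored by ThT fluorescence.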
Hits are given with their value; . = inactive; ? = inconclusive; / = not tested or not shown; [ ] = dose if it differs, or a comment. Compounds with a hit are over-represented: about 3% of the library has one in this group of screens. Unless noted, the call rests on the fitted dose curve; in most records, active means well fitted curve in the direction sought with a large enough effect; inconclusive means small, poorly fitted or top-dose-only effect, or another doubt; inactive means no such curve, though single readings can be large; an effect the other way counts as inactive or inconclusive.

SMILES | TexasRed fluor | Tau FP inhib | Tau fluor counter | TRb-SRC2 inh | Tau ThT inhib
Cc1ccc(N2C(=O)c3cccc4cccc(c34)C2=O)cc1 | . | . | . | . | .
Fc1ccc(NC(=S)Nc2cccc3cnccc23)cc1 | . | ? | ? | ? | 7.9µM
Cc1ccc(N(C)C(=O)CC(C)S(=O)(=O)c2ccc3c(c2)NC(=O)CO3)cc1 (stereo unspecified) | 13µM[quencher] | . | . | . | .
O=[N+]([O-])c1cc([N+](=O)[O-])c2c(=Nc3ccccc3)n(-c3ccccc3)n(O)c2c1 | . | ? | 16µM[quencher] | . | 14µM
O=C(NCc1ccccn1)C1(C(F)(F)F)C/C(=C\Cc2ccccc2)CCCO1 (stereo unspecified) | . | / | / | . | /
Cc1ccc2nc(/C(C#N)=C\c3ccc(Oc4ccc(C(F)(F)F)cc4[N+](=O)[O-])cc3)[nH]c2c1 | . | . | ? | . | ?
CCOC(=O)c1c(CSC(=N)N)n(-c2ccc(Br)cc2)c2cc(Br)c(OC(C)=O)cc12 | . | ? | ? | . | 16µM
CCc1ccc(NC(=O)C(C)n2nnc3sc(-c4ccccc4)cc3c2=O)cc1 (stereo unspecified) | . | ? | . | . | 28µM
Cc1cc2c(c(C)c1Cl)C(c1ccc3c(c1)OCO3)CC(c1ccccc1)O2 (stereo unspecified) | . | / | / | . | /
COc1ccc(C)cc1NC(=O)C1CCN(S(=O)(=O)c2cc(Br)cc3c2N(C(C)=O)CC3)CC1 | . | . | . | . | .
O=S(=O)(Nc1ccc(N=Nc2ccccc2)cc1)c1ccccc1 | . | ? | ? | . | 16µM
COC(=O)C/C=C\[C@@H](C)[C@@H](/C=N\OCC[C@@H]1C=C[C@H](OC(C)=O)[C@H](COC(C)=O)O1)OC | .[11.2 µM] | .[11.6 µM] | .[11.6 µM] | .[11.2 µM] | .[11.5 µM]
C=CC(=O)NC(C)(C)CS(=O)(=O)O | . | / | / | . | /
CSc1ccc(CCNC(=O)Cn2c(C)c3cnn(-c4ccccc4)c(=O)c3c2C)cc1 | . | . | . | . | .
CC1CCN(S(=O)(=O)c2ccc3c(c2)CCN3C(=O)Nc2ccc(Br)cc2)CC1 | . | ? | ? | . | ?
CCSC1=N/C(=C\c2ccc(-c3ccccc3[N+](=O)[O-])o2)C(=O)S1 | ? | ? | ? | ? | 5µM
O=C(O)CCCCCNc1ccc2nsnc2c1[N+](=O)[O-] | 35µM[quencher] | . | . | . | .
Cc1ccccc1-n1c(SCc2ccc(Cl)cc2)nc2[nH]ncc2c1=O | . | . | . | . | .
COc1ccc(-c2cc(C(F)(F)F)nc(NCc3ccccc3)n2)cc1 | . | ? | . | . | .
Nc1ccccc1C(=O)/C=C\c1ccc2c(c1)OCO2 | .[11.2 µM] | .[11.6 µM] | ? | .[11.2 µM] | 1.3µM
COC(=O)c1c(SCC(=O)Nc2ccccc2OC)[nH]c2ccccc2c1=O | . | . | ? | . | 14µM
COC(=O)/C(=C(/F)Sc1cc(C)c(O)c(C)c1)C(F)(F)F | . | ? | 13µM[quencher] | . | ?
Oc1cccc(Nc2nc(-c3ccccc3)nc3ccccc23)c1 | . | 14µM | 7.1µM[quencher] | . | .
O=C1/C(=C/c2ccc(O)c([N+](=O)[O-])c2)SC(=S)N1Cc1ccccc1 | . | . | ? | . | 7.1µM
O=C1C2=CC[C@H]3C(=O)N(c4cccc(Oc5ccccc5)c4)C(=O)[C@@H]3[C@@H]2[C@H](O)[C@@H]2O[C@H]12 | .[11.2 µM] | ? | .[11.6 µM] | .[11.2 µM] | ?
SMILES | TexasRed fluor | Tau FP inhib | Tau fluor counter | TRb-SRC2 inh | Tau ThT inhib
Cc1ccc(N2C(=O)CCSC23C(=O)N(Cc2ccccc2)c2ccccc23)cc1 (stereo unspecified) | . | . | . | . | ?
O=[N+]([O-])c1cc(-c2ncccn2)c([N+](=O)[O-])s1 | . | . | ? | . | 11.2µM
CN(C)C(/C=C/Nc1cccc([N+](=O)[O-])c1)=C(C#N)C#N | . | . | . | . | ?
COc1ccc(-c2cnnc(N/N=C/c3ccc(-c4ccc([N+](=O)[O-])cc4)o3)n2)cc1 | . | . | . | . | .
Cc1cccc2c1[nH]c1nc(N/N=C\c3ccco3)nnc12 | . | . | . | . | 6.3µM
COc1ccc(C2C(C#N)=C(C)NC3=C2C(=O)c2ccccc23)cc1 (stereo unspecified) | . | . | . | . | ?
O=C(OCn1ncc(Br)c(Br)c1=O)c1c(F)cccc1F | . | ? | . | . | 7.1µM
Cc1ccc2c(c1)c1c3n2CCN(C(=O)CN2CCN(C)CC2)C3CCC1 (stereo unspecified) | . | . | . | . | .
